Here are results for six molecules from PubChem BioAssay (NCI).

About 83,000 compounds went through this panel and 20% of them were active in at least one assay; those are over-represented in the sample as a whole.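 96-well plates, one dose, 48 hours. Percent growth reported; active if below 10.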 Unmarked numbers belong to inactive results. Active and inactive are the calls of the source.

Test systems include HCT-15 colon; SNB-75 CNS; SNB-19 CNS; U251 CNS; PC-3 prostate; SK-MEL-5 melanoma; UACC-62 melanoma; LOX IMVI melanoma; SK-MEL-28 melanoma; EKVX NSCLC; SN12C renal; UO-31 renal; TK-10 renal; ACHN renal; CAKI-1 renal; A498 renal; CCRF-CEM leukemia; MOLT-4 leukemia; SK-MEL-2 melanoma; HT29 colon.
Assay in all cases: NCI-60 one-dose screen, 48 h (100 = growth as untreated, 0 = no growth, -100 = all killed)
Settings in all cases: 10 µM unless noted

On to `COc1ccc(/C(C)=C(\c2ccc(OCCN3CCCCCC3)cc2)c2ccc(OC(=O)c3ccccc3)cc2)cc1`, for which the growth in the assay on HCT-15 colon is 12.1%; with SNB-75 CNS it was 83.3%; in the assay on SNB-19 CNS, 62.8%; in the assay with U251 CNS, 31.7%; in the assay on PC-3 prostate, 39.6%; in the assay on SK-MEL-5 melanoma, 42.8%. Also, the growth in the assay with UACC-62 melanoma is 19.1%; in the assay with LOX IMVI melanoma it was -51% (active); in the assay on SK-MEL-28 melanoma, 54.9%; with EKVX NSCLC, 74.4%; in the assay with SN12C renal, 56.2%; with UO-31 renal, 26.2%. Also, the growth is 74.5% in the assay on TK-10 renal; 72.3% in the assay on ACHN renal; 52.9% in the assay on CAKI-1 renal; 82.1% with A498 renal; 26.8% with CCRF-CEM leukemia; 17.4% in the assay with MOLT-4 leukemia.

With `C=CCn1c(SCC(=O)Nc2ccc(C(=O)/C=C/c3ccc(OC)cc3)cc2)nnc1-c1ccccc1`, the growth is 83.4% in the assay on HCT-15 colon; 70.6% in the assay with SNB-75 CNS; 83.9% in the assay with SNB-19 CNS; 98.1% in the assay with U251 CNS; 67.1% in the assay on PC-3 prostate; 92.2% in the assay with SK-MEL-5 melanoma. Moreover, the growth in the assay with UACC-62 melanoma is 74.5%; in the assay on LOX IMVI melanoma, 87.2%; in the assay on SK-MEL-28 melanoma, 89.4%; in the assay with SK-MEL-2 melanoma, 82.4%; in the assay on EKVX NSCLC it was 88.4%; with SN12C renal it was 89.2%. The growth with UO-31 renal was 69.4%; with TK-10 renal, 98%; in the assay with CAKI-1 renal, 93.1%; in the assay on A498 renal, 97.3%; in the assay on CCRF-CEM leukemia, 84.5%; with MOLT-4 leukemia, 61.1%.

For `N#Cc1c(Nc2ccc(F)cc2)n[nH]c1-c1cccs1`, the growth in the assay with HCT-15 colon is 97.7%; in the assay on SNB-75 CNS it was 85.6%; in the assay with SNB-19 CNS it was 85.6%; with U251 CNS, 102%; with PC-3 prostate, 95.7%; in the assay with SK-MEL-5 melanoma, 97.1%. The growth in the assay on UACC-62 melanoma is 76.9%; with LOX IMVI melanoma it was 95.1%; with SK-MEL-28 melanoma it was 105%; in the assay with SK-MEL-2 melanoma, 117%; with EKVX NSCLC it was 92.6%; in the assay on SN12C renal, 89.5%. The growth in the assay on UO-31 renal was 74.1%; in the assay on TK-10 renal it was 135%; in the assay on ACHN renal, 88.4%; with CAKI-1 renal it was 88.9%; in the assay with A498 renal, 103%; in the assay with CCRF-CEM leukemia, 100%. For the same molecule, the growth in the assay with MOLT-4 leukemia was 103%.

On to `CC1(C)C2CC=C(/C=N/NC(=O)C3CCC(=O)N3)C1C2` (stereo unspecified), for which the growth in the assay on HCT-15 colon was 104%; in the assay on SNB-75 CNS, 91.6%; with SNB-19 CNS, 106%; in the assay with U251 CNS, 101%; in the assay with PC-3 prostate it was 102%; in the assay on SK-MEL-5 melanoma, 101%. In addition, the growth was 99.2% in the assay on UACC-62 melanoma; 96.9% in the assay on LOX IMVI melanoma; 108% with SK-MEL-28 melanoma; 102% in the assay on SK-MEL-2 melanoma; 105% in the assay on EKVX NSCLC; 104% in the assay with SN12C renal. Further, the growth was 94.6% in the assay on UO-31 renal; 97.2% with TK-10 renal; 102% in the assay on ACHN renal; 97.4% in the assay on CAKI-1 renal; 102% in the assay on A498 renal; 104% with CCRF-CEM leukemia. In the assay with MOLT-4 leukemia, the growth is 103%.

`Cc1cc(C)c(-c2c(O)c(Br)c(-c3c(C)cc(C)c(Br)c3C)c(O)c2Br)c(C)c1Br`: the growth in the assay on HCT-15 colon is 10.2%; in the assay with HT29 colon, 2.43% (active); in the assay on SNB-75 CNS, 33.4%; in the assay with SNB-19 CNS, 47.5%; with U251 CNS, 19.8%; with SK-MEL-5 melanoma, 1.69% (active). Besides, the growth in the assay with LOX IMVI melanoma was -26% (active); with SK-MEL-28 melanoma it was 49.1%; in the assay on SK-MEL-2 melanoma, -22.3% (active); with EKVX NSCLC, 19.2%; in the assay with SN12C renal it was 37.2%; in the assay on UO-31 renal it was -29.9% (active). The growth is 12% in the assay on TK-10 renal; 14.1% in the assay on ACHN renal; 5.75% (active) in the assay on CAKI-1 renal; 64.7% with A498 renal; 35.6% with CCRF-CEM leukemia; 28.9% in the assay with MOLT-4 leukemia.

For `CN1CCN(CCCOC(=O)c2c3c(n4ccccc24)C(=O)c2ncccc2C3=O)CC1`, the growth in the assay on HCT-15 colon is -39.1% (active); in the assay with SNB-75 CNS it was -88.7% (active); in the assay on SNB-19 CNS, 1.8% (active); in the assay with U251 CNS it was -31.7% (active); in the assay on PC-3 prostate it was 17.6%; in the assay on SK-MEL-5 melanoma, -98% (active). For the same molecule, the growth in the assay with UACC-62 melanoma was -48.8% (active); in the assay on LOX IMVI melanoma, -60.9% (active); with SK-MEL-28 melanoma, 12.5%; with SK-MEL-2 melanoma, -52.7% (active); with EKVX NSCLC it was 37.7%; in the assay with SN12C renal it was -66.3% (active). For the same molecule, the growth in the assay with UO-31 renal is -80.9% (active); with TK-10 renal, 3.81% (active); in the assay with ACHN renal, -53.6% (active); in the assay on CAKI-1 renal, 0.119% (active); in the assay on A498 renal, 38.3%; in the assay on CCRF-CEM leukemia it was -16.3% (active). In addition, the growth with MOLT-4 leukemia is -2.53% (active).
